High-throughput results: PubChem BioAssay, Broad Institute
The list is a sample of the results.
aSyn 5UTR act: Activators via SNCA 5'UTR binding, MLPCN | alpha-synuclein 5'UTR reporter, activators screen | activity score, % (tested at 7.5 µM), hits read low | 300,000 compounds, 7.1% hits | AID 1814, 2009; in the data active = activity score below about -60%
* = called active by the depositor.

SMILES	aSyn 5UTR act
COC(=O)CCn1nnc(-c2ccc(C(C)C)cc2)n1	119.1
O=C(/C=C/Nc1ccc([N+](=O)[O-])cc1Br)c1cccc2ccccc12	-163.0*
CCOc1ccc2c(c1)c(N=Nc1cccc(C(=O)O)c1)c(O)n2C	-179.4*
O=C(NCC1CCCCC1)c1ccc(F)cc1Cl	-124.5*
Cc1c(C(=O)Nc2cc(F)ccc2F)sc2nc3n(c(=O)c12)CCCCC3	-118.3*
O=C(NC(=S)Nc1ccc(N2CCOCC2)c(Cl)c1)c1cccs1	-109.9*
CCOC(=O)c1c(CSC(=N)N)n(-c2ccccc2)c2cc(Br)c(OC(C)=O)cc12	-71.0*
CC(=O)Nc1c(-c2ccc3ccccc3c2)nc2ccccn12	-124.3*
CCOc1ccc(NC(=O)c2nn(C)cc2Br)cc1	-154.0*
COC(=O)c1ccc(NC(=O)Nc2ccc3c(c2)OCO3)cc1	-66.0*
Fc1cccc(/C=N/N=C/c2cccc(F)c2)c1	-62.1*
Cc1cccc(NC(=O)Nc2ccc([N+](=O)[O-])cc2)n1	-97.2*
N#Cc1c(/N=C/c2cccs2)sc2c1CCCCC2	-186.0*
O=C(Nc1cccc(Cl)c1)Nc1nccs1	-158.9*
CCN1/C(=C/c2ccc3cccc(C)c3[n+]2CC)Sc2ccccc21	-134.4*
CN1CCN(C(=O)c2ccc(COc3ccc(C(C)(C)C)cc3)o2)CC1	-99.4*
CCOC(=O)c1ccc(N/C=C/C(=O)c2ccccc2)cc1	-188.3*
O=C(Nc1ccc(Cl)cn1)c1ccc(Oc2ccccc2)cc1	-142.5*
CC1Oc2ccccc2C=C1/C=N/Nc1ccc(C(=O)O)cc1 (stereo not given)	-95.1*
Cc1cccc(-n2ncc3c(N(C)C4CCCCC4)ncnc32)c1	66.0
c1ccc2c(c1)oc1c(Nc3ccc4c(c3)OCO4)ncnc12	-107.5*
Cc1cccc(C=Nc2ccccc2C(N)=O)c1	-69.8*
CCN(C(=O)c1cc2cc3ccc(C)cc3nc2o1)c1ccc(OC)cc1	-306.8*
Cc1ccccc1Cn1c(=O)n(Cc2ccco2)c(=O)c2ccccc21	56.4
CCC(=NCCc1c(C)[nH]c2ccc(C)cc12)C1=C(O)CC(c2ccccc2)CC1=O (stereo not given)	104.0
SMILES	aSyn 5UTR act
COc1cccc(OCc2cc(C(=O)NCc3ccccn3)no2)c1	-128.2*
COc1cc(C(=S)N2CCCC2)ccc1OS(=O)(=O)c1ccc(NC(C)=O)cc1	-64.2*
COc1cccc(N2CCN(C(=O)c3ccc(CS(=O)c4ccccc4C)o3)CC2)c1 (stereo not given)	108.0
CN(C)c1ccc(/C=N/NC(=O)c2ccccc2Cl)cc1	-124.9*
Cc1cc(NC(=O)c2nn(C)c(C)c2Br)no1	-87.5*
c1ccc(-c2noc(C3CCCCC3)n2)nc1	-81.8*
COc1ccccc1CCC(=O)Nc1ccc(C)cc1Cl	-160.2*
O=C(Oc1ccc2ccc(OC(=O)N3CCCCCC3)cc2c1)N1CCCCCC1	-80.8*
Cc1cn(-c2ccc(Br)cc2)[nH]c1=O	-78.6*
c1ccc(-c2nc(-c3ccco3)cs2)nc1	-182.7*
CC(=O)Nc1ccc(-c2nc3c(C)cccc3[nH]2)cc1	-140.8*
c1csc(CSc2nc3ccccc3s2)c1	-279.9*
O=[N+]([O-])c1ccc(/C=N/Nc2ccc3ccccc3c2)o1	-104.0*
Cc1ccc(CN2C(=O)/C(=C\c3ccc(C(=O)NCc4cccnc4)cc3)Oc3ccccc32)cc1	101.5
Nc1c(C(=O)Nc2ccccc2F)sc2nc(-c3ccco3)ccc12	-118.4*
O=c1[nH]c(=O)n([C@H]2C[C@H](O)[C@@H](CO)O2)cc1C(F)(F)F	76.5
O=C(CCCc1ccccc1)Nc1ccc(Br)cc1F	-71.4*
CCCc1nc2oc3ccccc3c(=O)c2c(=O)n1-c1ccccc1	-153.3*
CC1(C)Cc2nc3oc4c(=S)nc[nH]c4c3cc2CO1	-64.4*
CC(=O)c1sc(NC(=O)c2ccc(F)cc2)nc1-c1ccccc1	-95.0*
CCN(CC)S(=O)(=O)c1cc(C(=O)Oc2cccc(-c3cnc4ccccc4n3)c2)ccc1Br	-98.9*
CCOc1ccc(N(CC(=O)NCc2ccccc2C)S(C)(=O)=O)cc1	-91.3*
CC(C)(C)C(=O)N/C(N)=N/c1nc2ccccc2o1	-63.4*
CC(=O)NC(c1cccc([N+](=O)[O-])c1)c1ccc2cccnc2c1O (stereo not given)	122.6
S=C(NC1CCCCC1)c1ccc2c(c1)OCO2	-64.8*
SMILES	aSyn 5UTR act
Cc1cccc(N=C2NN=C(c3ccc4c(c3)OCCO4)CS2)c1	-139.8*
CCOc1ccc(N(CC(=O)Nc2cccc(C)c2)S(C)(=O)=O)cc1	-85.7*
COc1ccc(/C=C2\C(=O)NCC(=O)N2Cc2ccccc2)cc1	-61.8*
O=C(Nc1ccc(Cl)cc1)c1csc(-c2ccncc2)n1	-65.6*
COc1cccc(/C=C/C(=O)OCC(=O)N2c3ccccc3NC(=O)C2(C)C)c1	-69.8*
O=c1c2ccccc2nnn1COc1cccc(Cl)c1	-107.4*
S=C(Nc1ccc(OCc2ccccc2)cc1)Nc1cccc(Cl)c1Cl	-102.1*
CCc1cc2c(=O)n(-c3ccccc3)cnc2s1	-95.5*
C=CCNC(=O)c1sc(-c2ccccc2)nc1C	-67.0*
Cc1ccc(NC(=S)Nc2ccc(OC(F)F)c(Cl)c2)cc1F	-105.1*
CCN(CC)c1ccc(C(=O)n2cnc3ccccc32)cc1	-127.9*
O=C(NNC1=C(C(=O)C(F)(F)F)CCC1)c1cccc(O)c1	-152.6*
Cc1c(CCC(=O)N2CCC(C(=O)O)(c3ccccc3)CC2)c(=O)oc2cc3oc4c(c3cc12)CCCC4	67.5
O=C(Nc1ccc(N2CCCC2)c(Cl)c1)c1cccs1	-114.0*
CC1CC(C)CN(S(=O)(=O)c2ccc(C(=O)NCCCn3ccnc3)cc2)C1 (stereo not given)	98.1
N#Cc1cc2c(nc1SCC(=O)Nc1sc3c(c1C#N)CCC3)CCCCCC2	-93.3*
Cc1c(-c2ccc(Br)cc2)nc2ccccn12	-180.6*
Cc1ccccc1OCCCn1c(=O)sc2ccccc21	-129.8*
Clc1ccc(-c2ccc(/C=N/Nc3nncc(-c4ccccc4)n3)o2)cc1	-75.3*
Cc1ccc(/C(N)=N/OC(=O)C23CC4CC(CC(C4)C2)C3)cc1	-184.8*
Cc1cc2nc(-c3ccc[nH]c3=O)[nH]c2cc1C	76.5
O=C(Nc1ccc(CN2CCOCC2)cc1)c1ccccc1F	-75.8*
CC(=O)NC(=S)Nc1ccc(-c2nc3ccc(C)cc3s2)cc1	-271.7*
Oc1ccc(/C=N/Nc2nccnc2Cl)cc1	-123.9*
Cc1ccc(NC(=O)C2CCC(CNc3c(N4CCC(C)CC4)c(=O)c3=O)CC2)cc1F (stereo not given)	61.2
SMILES	aSyn 5UTR act
CCCCOc1ncnc2c1[nH]c1ccc(OC)cc12	-213.9*
O=C(NC(=S)Nc1ccc(N2CCOCC2)cc1)c1ccco1	-108.2*
CCN(CC)C(=O)CCCSc1nnc(Nc2ccccc2F)s1	-74.9*
Cc1ccc(C)c(/C=N/Nc2ccccn2)c1	-139.2*
CCCC(=O)Nc1ccc(C(=O)N/N=C/c2ccc([N+](=O)[O-])o2)cc1	111.1
O=c1oc2ccc(Cl)cc2nc1/C=C(\O)c1cccs1	-107.6*
CCCCOc1ccc(CSc2nncn2N)cc1	-85.5*
c1ccc(-n2ncc3c(NCc4ccco4)ncnc32)cc1	-251.8*
Cc1cn(CCC(=O)Nc2ccc(N3CCOCC3)cc2)c2ccccc12	-128.4*
Nc1c(Br)cc2oc(-c3ccccc3)nc2c1Br	-178.8*
O=C(N/N=C\c1ccc(F)cc1)c1ccc(F)cc1	-131.6*
Cc1ccc(NC(=O)Nc2ccc(Cl)cn2)cc1	-147.1*
Cc1nc(N)sc1-c1csc(Nc2ncccn2)n1	-136.5*
